Data taken from publication PMC7826789 (International Journal of Molecular Sciences, 2021).

Legend:
Details in all cases: Compound Concentration (nM):1000
YSK1 = system: T1, YSK1
T1 construct: gene STK25

YSK4 = system: T2, YSK4
T2 construct: gene MAP3K19

ZAK = system: ZAK
ZAP70 = system: ZAP70
p38-alpha = system: T3, p38-alpha
T3 construct: gene MAPK14

p38-beta = system: T4, p38-beta
T4 construct: gene MAPK11

p38-delta = system: T5, p38-delta
T5 construct: gene MAPK13

p38-gamma = system: T6, p38-gamma
T6 construct: gene MAPK12
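Also: KINOMEscan scanMAX binding as percent activity remaining versus control; lower means stronger binding.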

Structure (SMILES) | Percent Control (YSK1) [%] | Percent Control (YSK4) [%] | Percent Control (ZAK) [%] | Percent Control (ZAP70) [%] | Percent Control (p38-alpha) [%] | Percent Control (p38-beta) [%] | Percent Control (p38-delta) [%] | Percent Control (p38-gamma) [%]
COc1ccc2[nH]c3c4[nH]c5ccc(OC)cc5c4c4c(c3c2c1)C(=O)NC4=O [GW296115X] | 89 | 0 | 100 | 76 | 87 | 100 | 86 | 70
COc1cc(/C=N/Nc2ncnc3[nH]ncc23)ccc1O [GW578748X] | 70 | 3.2 | 59 | 76 | 100 | 100 | 100 | 69
NS(=O)(=O)c1ccc(N/N=C2\C(=O)Nc3ccc(-c4cnco4)cc32)cc1 [GW276655] | 59 | 1.9 | 80 | 88 | 100 | 100 | 99 | 66
COc1cc(C)c(N(C)C(=O)CN(C)C)cc1Nc1nc(Nc2cccc(F)c2C(N)=O)c2cc[nH]c2n1 [GSK2219385] | 100 | 51 | 90 | 81 | 97 | 100 | 100 | 56
Cl.O=C(O[C@H]1CN[C@H](C#Cc2cc3ncnc(Nc4ccc5c(cnn5Cc5ccccc5)c4)c3s2)C1)N1CCOCC1 [GSK200398A] | 79 | 83 | 82 | 89 | 100 | 100 | 100 | 100
Cl.O=C(Nc1ccc(Oc2ccc3[nH]c(NC(=O)c4ccco4)nc3c2)cc1)Nc1cc(C(F)(F)F)ccc1F [GW683134A] | 70 | 13 | 3.2 | 100 | 97 | 37 | 100 | 82
COc1cccc(-n2ncc3c(N/N=C/c4ccncc4)ncnc32)c1 [GW784752X] | 90 | 21 | 39 | 98 | 100 | 100 | 100 | 100
CN1CCN(C(=O)c2ccc(NC(=O)Nc3ccc(N(C)c4ccnc(Nc5ccc(CS(C)(=O)=O)cc5)n4)cc3)cc2)CC1.Cl [GW830263A] | 83 | 0 | 86 | 65 | 83 | 100 | 100 | 100
CN(C)c1cc2c(Nc3ccc4c(cnn4Cc4ccccc4)c3)ncnc2cn1 [GW282974X] | 83 | 90 | 90 | 83 | 100 | 100 | 99 | 100
C/C(Nc1ccc(S(N)(=O)=O)cc1)=C1/C(=O)Nc2ccccc21 [GW335962X] | 55 | 14 | 100 | 94 | 100 | 100 | 100 | 73
COc1cc(N2CCN(C(C)C)CC2)ccc1Nc1nc(Nc2ccc(F)cc2C(=O)NC[C@@H](O)CO)c2cc[nH]c2n1 [GSK1392956A] | 89 | 34 | 93 | 86 | 100 | 100 | 100 | 91
